Bioassay records as filed in PubChem.
Compounds with a hit are over-represented: about 2.6% of the library has one in this group of screens.
Nrf2 activator = activators of Nrf2 (ARE) signaling; Potency, µM (top dose mostly 46.1 µM), hits mostly activators; 0.31% of 410,000 active; AID 624171; AREc32 ARE-luciferase reporter (MCF7-derived line), luminescence, 24 h; also: nearly all actives have a fitted effect of over 65% in size
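For detection, Steady-Glo was added and plates sat 30 min at RT; before that, AREc32_Fluc cells grown overnight in OPTI-MEM/5% FBS had been treated with 23 nL compound for 24 hr at 37 deg C.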
A549 tox-1 = counter-screen for Nrf2 inhibitors: cytotoxicity in A549 cells; A549 ARE-Fluc cells, CellTiter-Fluor viability, 18-24 h; Potency, µM (titrated, usually from 46 µM), hits mostly inhibitors; 0.16% of 390,000 active
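A549 ARE_Fluc cells in 5% FBS OPTI-MEM were exposed to compounds in concentration-response for 18-24 h at 37 deg C. Viability was read by CellTiter-Fluor fluorescence (Ex 405/Em 525) after 30 min, before the luciferase read.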
CCT modulator = cytosolic chaperonin activity modulation | purified chaperonin ATPase assay, HTRF ADP detection, 30 min | 0.3% of 360,000 active | activity change, % (test concentration not listed), hits read low; in the data active = activity change below about -30%
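TRiC (40 or 20 nM final, by batch activity) in 30 mM Tris pH 7.4, 100 mM KCl, 5 mM MgCl2, 1 mM DTT was treated with compound at 76 uM single dose, then 10 uM ATP, 30 min at 37 °C. ADP was read by HTRF Transcreener.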
TCR activator = activates T cell receptor signaling; primary human leukocytes, anti-CD3, IL-2 HTRF, 48 h; Potency, µM (highest dose often 9.22 µM), actives largely listed as activators; 330,000 tested, under 10 active
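Primary human leukocytes were stimulated with a-CD3 beads plus compounds for 48 hr without co-stimulation; secreted IL-2 was quantified by HTRF using a-IL-2-K (europium cryptate) and a-IL-2-d2, excited at 320nm with acceptor emission read at 665nm.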
Nrf2 inh = blocks Nrf2 signaling; A549 ARE-Fluc reporter, luciferase luminescence, 18-24 h; Potency, µM (series often up to 46 µM), actives largely listed as inhibitors; 2.1% of 360,000 active; also: nearly all actives have a fitted effect of over 60% in size
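Concentration-response testing used A549 ARE_Fluc cells at 5000 cells/well. Following an 18-24 h compound incubation, viability was read by fluorescence (Ex 405/Em 525) and luciferase output by luminescence.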
A-T KAP1 phos = potential ataxia-telangiectasia treatment; F2112 A-T fibroblasts, KAP-1 phosphorylation AlphaLISA; neocarzinostatin DNA damage 30 min before lysis; Potency, µM (titrated, usually from 57.5 µM), hits mostly activators; 0.19% of 320,000 active; also: nearly all actives have a fitted effect of over 45% in size
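hTERT-immortalized A-T patient fibroblasts (F2112), 500 cells/well in OPTI-MEM, 1% FBS, got compounds for 60 min, then NCS for 30 min at 37C. Lysates were then assayed for phospho-KAP-1 by AlphaLISA (anti-pKAP1 donor, anti-KAP1 acceptor beads), 6 hr at 25C.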
FLuc counter 3 = counter-screen for Nrf2 inhibitors: firefly luciferase enzyme inhibition | Potency, µM (titrated, usually from 57.5 µM), usual class: inhibitors | AID 720522 | shares compounds with Nrf2 inh | purified firefly luciferase, luminescence inhibition | 4% of 1,400 active; also: nearly all actives have a fitted effect of over 65% in size
Target sequence (P08659 whole entry, looked up): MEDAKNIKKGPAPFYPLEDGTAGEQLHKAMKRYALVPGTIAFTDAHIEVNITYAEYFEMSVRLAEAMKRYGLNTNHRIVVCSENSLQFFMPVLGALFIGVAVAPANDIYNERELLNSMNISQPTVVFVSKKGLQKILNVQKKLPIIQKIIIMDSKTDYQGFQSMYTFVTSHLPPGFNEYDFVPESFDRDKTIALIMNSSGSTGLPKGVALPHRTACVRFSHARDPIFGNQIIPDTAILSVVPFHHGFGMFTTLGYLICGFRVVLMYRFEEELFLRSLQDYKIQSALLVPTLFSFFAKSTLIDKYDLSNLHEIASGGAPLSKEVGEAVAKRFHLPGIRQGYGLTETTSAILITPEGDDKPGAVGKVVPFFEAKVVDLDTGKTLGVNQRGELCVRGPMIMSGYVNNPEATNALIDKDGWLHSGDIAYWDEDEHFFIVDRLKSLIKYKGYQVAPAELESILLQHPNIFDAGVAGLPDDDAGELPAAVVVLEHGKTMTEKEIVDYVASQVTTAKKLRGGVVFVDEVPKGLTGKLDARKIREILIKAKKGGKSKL
A549 tox-2 = counter-screen for Nrf2 inhibitors: cytotoxicity in A549 ARE cells; shares compounds with Nrf2 inh; A549 ARE-Fluc cells, cytotoxicity counterscreen; Potency, µM (highest dose often 46.1 µM), actives largely listed as inhibitors; 2% of 1,400 active;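 also: cells exposed to compounds for 18 to 24 hours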
ARE-Fluc inh = Nrf2 inhibition confirmed, A549 ARE-luciferase. A549 ARE-firefly luciferase reporter, luminescence. 74% of 1,400 active. AID 720524. shares compounds with Nrf2 inh. Potency, µM (titrated, usually from 46.1 µM), usual class: inhibitors; also: nearly all actives have a fitted effect of over 65% in size
Hits are given with their value; - = inactive; ? = inconclusive; . = no result given; ! = repeats disagree. Unless noted, calls follow the shape of the dose curve; as a rule, active = well fitted curve in the direction sought with a large enough effect; inconclusive = small, poorly fitted or top-dose-only effect, or another doubt; inactive = no such curve, though single readings can be large; an effect the other way counts as inactive or inconclusive.

SMILES | Nrf2 activator | A549 tox-1 | CCT modulator | TCR activator | Nrf2 inh | A-T KAP1 phos | others
CC(=O)N1CCCc2cc(S(=O)(=O)N3CCCC(C(=O)Nc4cccc(F)c4)C3)ccc21 (centres undefined) | - | - | - | - | 9.2µM | - | FLuc counter 3=-;A549 tox-2=-
CCC(=NCc1cc(OC)cc(OC)c1)c1c(O)n(C)c(=O)n(C)c1=O | - | ? | - | - | 23.1µM | -
CC(=O)OC(C)(C)/C=C/C(=O)C(C)(O)C1C(O)CC2(C)C3CC=C4C(CC(O)C(=O)C4(C)C)C3(C)C(=O)CC12C (centres undefined) | - | 2.9µM | - | - | ? | .
Cc1ccc(C(=O)COC(=O)c2cccc(NC(=O)c3ccc(Br)cc3)c2)cc1 | - | - | . | . | ? | .
CCCCCCC[n+]1ccc(-c2cc[n+](CCCCCCC)cc2)cc1 | - | - | - | - | 2.6µM | - | FLuc counter 3=-;A549 tox-2=-;ARE-Fluc inh=8.2µM
COc1ccccc1C(=O)Nc1ccc2nc(SCC(=O)N3CCCc4ccccc43)sc2c1 | - | - | . | . | 18.4µM | .
COc1ccc(CC(=O)NC(=S)NNC(=O)COc2c(C)cccc2C)cc1 | - | - | - | - | ? | -
Cc1ccc(S(=O)(=O)Nc2ccc3ncccc3c2[N+](=O)[O-])cc1 | - | - | - | - | ? | .
COc1c(C)cc(Br)cc1C(=O)Nc1ccc(-c2nc3ncccc3o2)cc1 | - | - | . | . | ? | .
COc1cccc(N2CCN(C(=O)C3CCCN(S(=O)(=O)c4ccc5c(c4)oc(=O)n5C)C3)CC2)c1 (centres undefined) | - | - | - | - | ? | -
CC(=O)c1cn(Cc2ccccc2C#N)c2ccccc12 | - | ? | - | - | 1µM | - | FLuc counter 3=-;A549 tox-2=-;ARE-Fluc inh=-
CC(C)C[C@H]1C(=O)N2CCC[C@H]2[C@]2(O)O[C@](NC(=O)[C@@H]3C=C4c5cccc6[nH]c(Br)c(c56)CC4N(C)C3)(C(C)C)C(=O)N12 (some centres undefined) | - | - | - | - | ? | -
CC(=O)C1C(N2CC2)CC2C3CC=C4CC(O)CCC4(C)C3CCC21C (centres undefined) | - | 8.2µM | - | - | - | .
CN1C(=O)C(=Cc2ccccc2OCCOc2ccc([N+](=O)[O-])cc2)C(=O)N(C)C1=O | - | - | - | - | - | -
C=C1C(=O)O[C@@H]2C[C@@H](C)[C@@H]3C=CC(=O)[C@@]3(C)[C@@H](O)[C@H]12 | - | 9.2µM | - | - | 3.66µM | -
CCCCCCCCCCCCCCCC[n+]1ccccc1 | - | ? | - | - | 8.2µM | . | FLuc counter 3=-;A549 tox-2=-;ARE-Fluc inh=8.2µM
CC(C)N(Cc1ccco1)/N=C/c1c(O)n(Cc2ccccc2)c(=O)[nH]c1=O | - | - | - | - | ? | 39.8µM
COC(=O)C1=C(c2ccc(Cl)c(C(F)(F)F)c2)C[C@@H]2CC[C@H]1N2C(=O)NCCOc1ccccc1Cl | - | ? | - | - | 23µM | -
Nc1c(C(=O)Nc2ccc(Cl)c(C(F)(F)F)c2)sc2nc3c(cc12)N1CCC3CC1 | - | - | . | . | 6.5µM | . | FLuc counter 3=-;A549 tox-2=?;ARE-Fluc inh=7.3µM
CC(C)[C@]1(O)[C@@H](OC(=O)c2ccc[nH]2)[C@@]2(O)[C@@]3(C)C[C@]4(O)O[C@@]5([C@H](O)[C@@H](C)CC[C@]35O)[C@@]2(O)C41C | . | - | . | . | - | .
O=C(O)c1ccccc1SCC(=O)N1c2ccccc2Sc2ccccc21 | ? | - | - | - | - | -
C=C1C(=O)O[C@@H]2C[C@@H](C)[C@@H]3C=CC(=O)[C@@]3(C)[C@@H](OC(C)=O)[C@H]12 | - | 9.2µM | - | - | 4.11µM | -
O=C(NCC(c1cccs1)N1CCOCC1)c1cc([N+](=O)[O-])cc([N+](=O)[O-])c1 (centres undefined) | - | - | - | - | ? | -
Cc1cc(C)nc(SCC(=O)NC2=NN=C(c3ccc(Br)cc3)CS2)n1 | - | ? | - | - | . | -
Cc1cccc(Cn2c(SCc3ccc(C(=O)NC4CCCCC4)cc3)nc3cccnc32)c1 | - | - | . | . | ? | .
SMILES | Nrf2 activator | A549 tox-1 | CCT modulator | TCR activator | Nrf2 inh | A-T KAP1 phos | others
CC(C)(C)OC(=O)NCc1ccc(CNC(=O)c2nc[nH]c2C(=O)NCc2ccc(CNC(=O)OC(C)(C)C)cc2)cc1 | - | - | - | - | 6.5µM | - | FLuc counter 3=-;A549 tox-2=-;ARE-Fluc inh=13µM
C[C@@H]1O[C@@H](O[C@H]2C[C@@H](O)[C@]3(CO)[C@H]4[C@H](O)C[C@]5(C)[C@@H](C6COC(=O)C6)CC[C@]5(O)[C@@H]4CC[C@]3(O)C2)[C@H](O)[C@H](O)[C@H]1O (some centres undefined) | - | ? | - | - | 0.41µM | -
O=P1(Nn2cnnc2)C=C(c2ccccc2)OC(c2ccccc2)=C1 | - | ? | - | - | - | -
O=c1onc(-c2cccnc2)n1-c1ccccc1F | - | ? | - | - | - | -
O=C(c1cc(S(=O)(=O)N2CCCCC2)ccc1F)N1CCC2(CC1)OCCO2 | - | - | - | - | - | -
CCCCn1c(=O)c(C(=O)Nc2nc3ccccc3[nH]2)c(O)c2ccccc21 | . | . | . | . | . | -
N#Cc1cc2c(nc1SCC(=O)Nc1ccc(C(F)(F)F)cc1)C1CCN2CC1 | - | - | . | . | 8.2µM | . | FLuc counter 3=-;A549 tox-2=-;ARE-Fluc inh=12µM
COc1ccc(NC(=O)CSc2nc(-c3ccco3)cc(C(F)(F)F)n2)cc1OC | - | - | . | . | 1.64µM | . | FLuc counter 3=-;A549 tox-2=-;ARE-Fluc inh=2.31µM
COc1cc2nc(CN3CC=C(c4ccccc4)CC3)[nH]c(=O)c2cc1OC | - | ? | - | - | 2.3µM | . | FLuc counter 3=-;A549 tox-2=?
Cc1ccc(S(=O)(=O)N(C)C[C@H]2Oc3c(NC(=O)Nc4cccc5ccccc45)cccc3C(=O)N([C@@H](C)CO)C[C@@H]2C)cc1 | - | - | - | - | ? | -
N#Cc1cc2c(nc1SCC(=O)Nc1ccc(Cl)c(C(F)(F)F)c1)C1CCN2CC1 | - | - | . | . | 7.3µM | . | FLuc counter 3=-;A549 tox-2=-;ARE-Fluc inh=7.3µM
CCOc1ccc(CN(CCc2ccc3c(c2)OCO3)Cc2cc(OC)ccc2O)cc1 | - | - | . | . | - | .
O=Cc1cn(Cc2ccccc2F)c2ccccc12 | - | - | - | - | - | -
O=C(c1ccco1)N1CCN(C(=O)c2ccc(COc3ccc(Cl)cc3Cl)o2)CC1 | - | - | - | - | 25.9µM | .
Clc1ccccc1CN1CCN(c2ccccc2)CC1 | - | - | - | - | - | -
CC(C)[C@H]1C(=O)O[C@H](C(C)C)C(=O)N(C)[C@@H](C(C)C)C(=O)O[C@H](C(C)C)C(=O)N(C)[C@@H](C(C)C)C(=O)O[C@H](C(C)C)C(=O)N1C | - | ? | - | - | 3.66µM | ?
COc1ccc(CN2CCN(C(=O)Cn3c(=O)oc4cc(Cl)ccc43)CC2)c(OC)c1OC | - | ? | - | - | 2.9µM | - | FLuc counter 3=-;A549 tox-2=-;ARE-Fluc inh=?
COc1ccc(NC(=O)CCn2cnc3onc(-c4ccc(F)cc4)c3c2=O)cc1OC | - | - | . | . | 23.1µM | .
